Measured values reported in PubChem BioAssay AID2284135 (EPA ToxCast).
Inconclusive results are not listed. The source made the active and inactive calls. Rule for the calls: active = hit-call score of the fitted dose curve at least 0.9, where 1 is the maximum; inconclusive = response in the unintended direction; inactive = score below 0.9.

The compounds below were run against cAMP-dependent protein kinase catalytic subunit alpha (Homo sapiens) (UniProt P17612) (assay: ERF_TW_ENZ_hPRKACA: Eurofins (ERF) Enzymatic Radiometric [10 uM ATP] LeadHunter Assay for human PKA AGC Kinase).
Protocol: ERF_TW_ENZ_hPRKACA is a biochemical, single-readout assay that uses extracted gene-proteins in a cell-free assay. Measurements were taken 0.25 hour after chemical dosing in a 96-well plate. See PKA Human AGC Kinase Enzymatic Radiometric Assay [10 uM ATP], Panlabs.ERF_TW_ENZ_hPRKACA is an assay component calculated from the ERF_TW_ENZ_hPRKACA assay. It is designed to measure enzyme activity using a type of enzyme reporter as detected by scintillation counting with radiometry technology.Data from the assay component ERF_TW_ENZ_hPRKACA was analyzed at the assay endpoint, ERF_TW_ENZ_hPRKACA, in the positive analysis fitting direction relative to DMSO as the negative control and baseline of activity. Using a type of enzyme reporter, loss-of-signal activity can be used to understand changes in enzymatic activity as they relate to gene PRKACA. To generalize the intended target to other relatable targets, this assay endpoint is annotated to the kinase intended target family, where the subfamily is serine/threonine kinase.
Human protein kinase PKA expressed in E. coli. is used. Test compound and/or vehicle is preincubated with 23 ng/ml enzyme in modified MOPS buffer pH 7.2 at 37C for 15 minutes. The reaction is initiated by addition of 0.5 uM PKA substrate peptide, 10 uM ATP and 0.25 uCi [gamma32P]ATP for another 15 minute incubation period and terminated by further addition of 3 % H3PO4. An aliquot is removed to a 96 well multiscreen, washed with H3PO4 solution, dried and counted to determine the amount of 32P- PKA substrate peptide formed. Compounds are screened at 10 uM.Test Sample Requirements: Minimum for 1) Screen: 25 ul of 10 mM stock -OR- 1 mg (pre-weighed). 2) Dose Response: 60 ul of 10 mM stock -OR- 1 mg (pre-weighed).
With COc1cc(CCC(=O)CC(=O)CCc2ccc(O)c(OC)c2)ccc1O the AC50 was 3010 nM (active).
COc1cc(/C=C/C(=O)CC(=O)/C=C/c2ccc(O)c(OC)c2)ccc1O was tested, and the AC50 was 2970 nM (active).
For O=C(/C=C/c1ccc(O)cc1)CC(=O)/C=C/c1ccc(O)cc1, the AC50 was 2190 nM (active).
